# Assay: qHTS profiling of the MIPE4 collection as inhibitors of Plasmodium falciparum (HB3) proliferation (AID 743347)
# Conditions: P. falciparum HB3 in erythrocytes, SYBR Green DNA, 72 h; at 9.64 µM (top of the series)
# Source text: Plasmodium falciparum is a virulent malarial parasite that kills 1-2 million people worldwide each year. Transmitted by mosquitoes, the sporozoite form of the parasite enters the blood stream to infect hepatocytes, where they become merozoites that infect red blood cells (erythrocytes). Within erythrocytes, merozoites begin a […] cycle of growth and division, after which the parasite is released to infect new red blood cells. Gametocytes, which form within erythrocytes as well, circulate in the bloodstream and are ingested by the mosquito, thereby completing the life cycle. To profile malarial isolates for differential chemical responses and to identify inhibitors of malarial growth, an assay that measures P. falciparum growth and replication within erythrocytes was employed. This assay uses a DNA binding fluorescent dye (SYBR Green) to detect parasite DNA following cell lysis. Because mature erythrocytes lack DNA, only Plasmodium-derived DNA is detected.
# The SYBR Green viability assay was adapted from a method described previously (Plouffe et al., 2008). For screening 3 ul culture medium was dispensed into 1536 well black clear bottom plates (Aurora Biotechnologies) using a Multidrop Combi (Thermo Fisher Scientific Inc.), 23 nL compounds in DMSO were added by a pin tool (Kalypsys), and 5 ul of erythrocytes infected with P. falciparum (0.3% parasitemia, 2.5% hematocrit final concentration) were added. The plates were incubated at 37 C in a humidified incubator in 5% CO2 for 72 h, and 2 ul lysis buffer (20 mM Tris HCl, 10 mM EDTA, 0.16% saponin, 1.6% triton X, 10X SYBR Green I supplied as 10,000X […] by Invitrogen) was added to each well. The plates were mixed for 25 sec with gentle shaking and incubated overnight at room temperature in the dark. The following morning, fluorescence intensity at 485(14) nm excitation and 535(25) nm emission wavelengths was measured on an EnVision (Perkin Elmer) plate reader. Plate reads were normalized relative to the control inhibitor (0.29 uM artemisinin) and vehicle (DMSO) wells present on each plate and then corrected by an algorithm using vehicle-only control plates at the beginning and end of the compound plate stack.
row,Compound,"growth, % of control"
1,C[C@H]1C[C@@H]2[C@@H]([C@@H](O)C[C@@]3(C)[C@H]2CC[C@]3(O)C(=O)CO)[C@@]2(C)C=CC(=O)C=C12,93.3%

# Same assay, conditions: P. falciparum HB3 in erythrocytes, SYBR Green DNA, 72 h; at 28.5 µM (top of the series)
row,Compound,"growth, % of control"
1,C[C@H]1C[C@@H]2[C@@H]([C@@H](O)C[C@@]3(C)[C@H]2CC[C@]3(O)C(=O)CO)[C@@]2(C)C=CC(=O)C=C12,57.2%

# Same assay, conditions: P. falciparum HB3 in erythrocytes, SYBR Green DNA, 72 h; at 28.5 µM (top of the series) unless noted
row,Compound,"growth, % of control"
1,Cc1[nH]c2ccccc2c1CCNCc1ccc(C=CC(=O)NO)cc1,2.36%
2,C=CC(=O)Nc1cccc(Oc2nc(Nc3ccc(N4CCN(C)CC4)cc3)ncc2Cl)c1,5.58%
3,Clc1ccc2ncc(-c3cccc(NC4CNC4)n3)n2c1,3.87%
4,NC(=O)Nc1cc(-c2cccc(F)c2)sc1C(=O)N[C@H]1CCCNC1,6.42%
5,CC[C@@H]1C(=O)N(C)c2cnc(Nc3ccc(C(=O)NC4CCC(N5CCN(CC6CC6)CC5)CC4)cc3OC)nc2N1C(C)C (stereo not given in full),6.88%
6,COc1cc2c(NC3CCN(C(C)C)CC3)nc(C3CCCCC3)nc2cc1OCCCN1CCCC1,4.41%
7,N#Cc1c(O)c2c(-c3ccc(-c4ccccc4O)cc3)csc2[nH]c1=O,71.1%
8,Cc1cc(Nc2nc(N[C@@H](C)c3ccc(F)cc3)c(C#N)cc2F)n[nH]1,6.34%
9,Nc1ccn([C@@H]2CS[C@H](CO)O2)c(=O)n1,263% [at 57.5 µM]
10,Cc1ccc2nc(NC(=O)CSc3nc4c(c(=O)n3-c3ccccc3)SCC4)sc2c1,42.3%
11,Nc1ccccc1NC(=O)c1ccc(CNc2nccc(-c3cccnc3)n2)cc1,2.52%
12,COc1cc(Nc2ncc(F)c(Nc3ccc4c(n3)N(COP(=O)(O)O)C(=O)C(C)(C)O4)n2)cc(OC)c1OC,11.1%
13,COC(=O)[C@]12CCC(C)(C)C[C@@H]1[C@@H]1C(=O)C=C3[C@@]4(C)C=C(C#N)C(=O)C(C)(C)[C@@H]4CC[C@@]3(C)[C@]1(C)CC2,11.3%
14,CN(c1ncccc1CNc1nc(Nc2ccc3c(c2)CC(=O)N3)ncc1C(F)(F)F)S(C)(=O)=O,10.4%
15,CC(C)c1cnn2c(NCc3ccccc3)cc(N[C@@H](CO)[C@H](O)CO)nc12,14.5%
16,CCCCCN(CCC12CC3CC(CC(C3)C1)C2)C(=O)NCCCc1ccncc1,6.74%
17,CC(C)c1nn(-c2c(Cl)cccc2Cl)c2nc(Cc3ccc(OCCO)cc3)[nH]c(=O)c12,21.7%
18,Cc1cc(Nc2cc(N3CCN(C)CC3)nc(Sc3ccc(NC(=O)C4CC4)cc3)n2)n[nH]1,2.93%
19,COc1ccc(C=Cc2cc(OC)c(OC)c(OC)c2)cc1O,22.3%

row,Compound,"growth, % of control"
1,C=C1C(=CC=C2CCCC3(C)[C@@H]([C@H](C)C=CC=CC(O)(CC)CC)CC[C@@H]23)C[C@@H](O)C[C@@H]1O (stereo not given in full),15%
2,COC(=O)c1ccc2c(C(=Nc3ccc(N(C)C(=O)CN4CCN(C)CC4)cc3)c3ccccc3)c(O)[nH]c2c1,5.35%
3,O=c1[nH]nc(Sc2ncc([N+](=O)[O-])s2)n1-c1ccc2c(c1)OCCO2,62.4%
4,CS(=O)(=O)c1ccc(-c2cnc(N)c(C(=O)Nc3ccccc3)n2)cc1,2.44%
5,COc1cccc2c(NCc3ccccc3)nc(-n3c(N)nc4ccccc43)nc12,3.05%
6,Nc1cc(C(F)(F)F)c(-c2cc(N3CCOCC3)nc(N3CCOCC3)n2)cn1,18.9%
7,Cc1ccc(NC(=O)C2(c3ccc4c(c3)OC(F)(F)O4)CC2)nc1-c1cccc(C(=O)O)c1,5.22%
8,COc1ccc(F)c(F)c1C(=O)c1cnc(NC2CCN(S(C)(=O)=O)CC2)nc1N,37.7%
9,C[C@@]12O[C@@H](C[C@]1(O)CO)n1c3ccccc3c3c4c(c5c6ccccc6n2c5c31)CNC4=O,9.72%
10,Cc1c(Cn2c(C)nc3c(C(=O)O)cc(N4CCOCC4)cc32)cccc1C(F)(F)F,124%
11,COc1cc2c(Nc3ccc(NC(=O)c4ccccc4)cc3)ncnc2cc1OCCCN1CCOCC1,8.34%
12,Cc1nc(Nc2n[nH]c3c2CN(C(=O)N[C@H](CN(C)C)c2ccccc2)C3(C)C)c2sccc2n1,6.35%
13,CC1(C)O[C@@H]2C[C@@H]3[C@H]4C[C@@H](F)C5=CC(=O)C=C[C@]5(C)[C@@]4(F)[C@@H](O)C[C@]3(C)[C@]2(C(=O)CO)O1,76%
14,C#Cc1cccc(Nc2ncnc3cc(OC)c(OCCCCCCC(=O)NO)cc23)c1,3.1%
15,COc1cc2c(cc1-c1c(C)noc1C)ncc1[nH]c(=O)n([C@H](C)c3ccccn3)c12,74.1%
16,CNC(=O)c1nn(C)c2c1C(C)(C)Cc1cnc(Nc3ccc(N4CCN(C)CC4)cc3)nc1-2,3.32%
17,CC=CC1=C(C(=O)O)N2C(=O)[C@H](NC(=O)[C@H](N)c3ccc(O)cc3)[C@@H]2SC1,88%
18,Cc1cn2c(-c3cn[nH]c3)cnc2c(Nc2ccc(C(=O)N3CCNCC3)cc2F)n1,3.68%
19,Cc1nc2ccc(CN(C)c3ccc(C(=O)N[C@@H](CCC(=O)O)C(=O)O)s3)cc2c(=O)[nH]1,424%

# — PubChem BioAssay (NCATS)
